Measurements: the supplement of paper PMC10981050
Several values for one entry are separate records, joined by “and”; a condition that tells them apart may be missing. Identical values can stand only once. Counter-ions that a name gives are not always drawn.

Assays:
Test in all cases: cell viability relative to vehicle control; higher = less cytotoxic
Conditions in all cases: 10 µM
K562 = tested on: K562
How it was run: (§1)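 Each screen used CRISPR-edited mutant and wild-type clones from four leukaemia lines. Compounds were acoustically dispensed at a single 10 µM dose, and CellTiter-Glo luminescence was read after 48 h with the supernatant first removed. Viability was analysed in Genedata Screener and given as percent of the on-plate vehicle control.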

MARIMO = tested on: MARIMO
How it was run: as §1

MOLM14 = tested on: MOLM14
How it was run: as §1

OCI-AML2 = tested on: OCI-AML2
How it was run: as §1

Row | Structure (SMILES) | cell viability (K562; SRSF2 genotype: SRSF2 P95H/wt) | cell viability (K562; SRSF2 genotype: SRSF2 wt/wt) | cell viability (MARIMO; SRSF2 genotype: SRSF2 P95H/wt) | cell viability (MARIMO; SRSF2 genotype: SRSF2 wt/wt) | cell viability (MOLM14; SRSF2 genotype: SRSF2 P95H/wt) | cell viability (MOLM14; SRSF2 genotype: SRSF2 wt/wt) | cell viability (OCI-AML2; SRSF2 genotype: P95H/wt) | cell viability (OCI-AML2; SRSF2 genotype: wt/wt)
1 | O=C1Nc2ccc(CN3C(=O)CSC3=O)cc2/C1=C/c1cc(CN2CCOCC2)c[nH]1 | 98.7% and 100% | 103% | 97.1% | 100% | 92% | 100% | 97.6% | 91%
2 | O=C1N=C(N2CCOCC2)CN1c1ccc(Cl)cc1 | 107% and 99% | 94.4% | 99.3% | 111% | 94.8% | 104% | 95.4% | 86.8%
3 | Cc1cc([C@@H](C)Nc2ccccc2C(=O)O)c2nc(N3CCOCC3)cc(=O)n2c1 | 88.7% and 86.4% | 89.2% | 66.9% | 66.3% | 49.6% | 48.3% | 49.8% | 56.1%
4 | Cc1c(-c2ccc(C(N)=O)c3[nH]c4cc(C(C)(C)O)ccc4c23)cccc1-n1cnc2ccccc2c1=O | 80.1% and 89.9% | 92.2% | 73.5% | 66.2% | 48.4% | 54.8% | 43.6% | 46.2%
5 | CC[C@H](C)C(=O)O[C@H]1C[C@H](O)C=C2C=C[C@H](C)[C@H](CC[C@@H](O)C[C@@H](O)CC(=O)O)[C@H]21 [Pravastatin sodium] | 103% and 97.3% | 92.3% | 95.2% | 103% | 104% | 102% | 91% | 105%
6 | O=c1cc(-c2ccc(O)cc2)oc2cc(O)c([C@@H]3O[C@H](CO)[C@@H](O)[C@H](O)[C@H]3O)c(O)c12 [Isovitexin] | 98.2% and 98.6% | 98.3% | 92.1% | 93.6% | 95.1% | 95.9% | 99.7% | 103%
7 | COc1cc2nccc(Oc3ccc(NC(=O)Nc4cc(C)on4)c(Cl)c3)c2cc1OC [Tivozanib (AV-951)] | 11.4% and 16.2% | 21.9% | 56.2% | 61.4% | 11.3% | 10.3% | 26.1% | 29.9%
8 | O=C(O)/C=C/c1ccc(O)cc1 [p-Coumaric Acid] | 101% and 108% | 110% | 108% | 110% | 107% | 107% | 109% | 103%
9 | O=C(O)Cc1ccccc1Nc1c(Cl)cccc1Cl [Diclofenac Potassium] | 94.4% and 99.1% | 97.2% | 106% | 105% | 93.5% | 100% | 95.3% | 105%
10 | CC(=O)OC/C=C(\C)CCC=C(C)C [Geranyl acetate] | 102% and 95.2% | 107% | 104% | 112% | 99.2% | 111% | 97.2% | 103%
11 | CN(C)CCNC(=O)c1cccn2c(=O)c3cc4ccccc4cc3nc12 | 32.5% and 33.8% | 30.8% | 35% | 26.6% | 0.3% | 0.24% | 0.28% | 1.23%
12 | Cc1cc(Nc2ncc3c(n2)N(C)C(=O)N(c2cc(NC(=O)c4cccc(C(F)(F)F)c4)ccc2C)C3)n(C)n1 [Pluripotin (SC1)] | 35.1% and 35.2% | 30.4% | 22.1% | 21.8% | 7.16% | 7.23% | 12.7% | 20.3%
13 | O=P(O)(O)C(O)(Cc1cccnc1)P(=O)(O)O [Risedronate sodium] | 95.3% and 102% | 91.4% | 88.9% | 102% | 91.8% | 101% | 93.7% | 98.3%
14 | O=[N+]([O-])c1ccc(Nc2nc(N3CCOCC3)nc(N3CCOCC3)n2)cc1 | 99% and 99.5% | 95.7% | 95.7% | 95.8% | 112% | 99.8% | 107% | 116%
15 | CC(C)S(=O)(=O)c1ccc2nccc(Nc3ccc4scnc4c3)c2c1 | 60.2% and 78.2% | 63.7% | 101% | 108% | 75.2% | 78.2% | 83.2% | 88.5%
16 | CCn1c(-c2nonc2N)nc2c(C#CC(C)(C)O)ncc(OC[C@H]3CCCNC3)c21 | 87.1% and 95.7% | 79.5% | 73% | 72.3% | 59.2% | 47.1% | 53.9% | 57.1%
17 | Cc1ccc(C(=O)N(CCCN)[C@@H](c2nc3cc(Cl)ccc3c(=O)n2Cc2ccccc2)C(C)C)cc1 | 0.81% and 1.13% | 0.6% | 0.37% | 0.68% | 0.2% | 0.34% | 0.16% | 0.25%
18 | CN(CCOc1ccc(CC2SC(=O)NC2=O)cc1)c1ccccn1 (stereo unspecified) [Rosiglitazone (Avandia)] | 101% and 90.7% | 85% | 89.6% | 101% | 90% | 96.6% | 94% | 101%
19 | COc1c(N2C[C@@H]3CCCN[C@@H]3C2)c(F)cc2c(=O)c(C(=O)O)cn(C3CC3)c12 [Moxifloxacin] | 94.1% and 92.9% | 90.2% | 93.9% | 99.8% | 95.3% | 96.4% | 86.8% | 90.4%

Row | Structure (SMILES) | cell viability (K562; SRSF2 genotype: SRSF2 P95H/wt) | cell viability (K562; SRSF2 genotype: SRSF2 wt/wt) | cell viability (MARIMO; SRSF2 genotype: SRSF2 P95H/wt) | cell viability (MARIMO; SRSF2 genotype: SRSF2 wt/wt) | cell viability (MOLM14; SRSF2 genotype: SRSF2 P95H/wt) | cell viability (MOLM14; SRSF2 genotype: SRSF2 wt/wt) | cell viability (OCI-AML2; SRSF2 genotype: P95H/wt) | cell viability (OCI-AML2; SRSF2 genotype: wt/wt)
20 | COc1ccc2[nH]c([S@@+]([O-])Cc3ncc(C)c(OC)c3C)nc2c1 [NEXIUM (esomeprazole magnesium)] | 101% and 97.4% | 104% | 97% | 107% | 92% | 98.6% | 90.5% | 94.8%
21 | CN(C)CCC=C1c2ccccc2CCc2ccccc21 [Amitriptyline HCl] | 83.3% and 90.4% | 88.2% | 77.1% | 83% | 79% | 89.7% | 80.7% | 89.2%
22 | CN(C)c1ccc(C(=O)NCCCCCCC(=O)NO)cc1 | 1.52% and 16.7% | 6.13% | 6.98% | 14.2% | 1.22% | 0.66% | 2.92% | 6.46%
23 | C[C@H]1[C@H](C)CC[C@]2(C(=O)O[C@@H]3O[C@H](CO[C@@H]4O[C@H](CO)[C@@H](O[C@@H]5O[C@@H](C)[C@H](O)[C@@H](O)[C@H]5O)[C@H](O)[C@H]4O)[C@@H](O)[C@H](O)[C@H]3O)CC[C@]3(C)C(=CC[C@@H]4[C@@]5(C)C[C@@H](O)[C@H](O)[C@@](C)(CO)[C@@H]5[C@H](O)C[C@]43C)[C@H]12 [Madecassoside] | 106% and 105% | 103% | 99.8% | 111% | 97.8% | 106% | 99.9% | 110%
24 | Cn1cc(C[C@@H](N)C(=O)O)c2ccccc21 [Indoximod (NLG-8189)] | 95.8% and 103% | 95.7% | 98.4% | 103% | 103% | 98.9% | 102% | 104%
25 | CC1=C(C(=O)Nc2ccc3[nH]ncc3c2)C(c2ccc(F)cc2)NC(=O)N1 (stereo unspecified) | 101% and 97.9% | 110% | 102% | 99.9% | 38.5% | 91.7% | 33.7% | 51.5%
26 | C/C=C(/C)C(=O)O[C@H]1Cc2cc3ccc(=O)oc3cc2OC1(C)C [Decursinol angelate] | 83.2% and 91.7% | 81.8% | 75% | 82.4% | 83.1% | 89.4% | 71.1% | 77.8%
27 | S=c1[nH]cnc2nc[nH]c12 [Mercaptopurine (6-MP)] | 58.5% and 51.3% | 34.1% | 82.1% | 85.9% | 74.4% | 63.6% | 83.2% | 90%
28 | CC(=O)Oc1c(C)c(C)c2c(c1C)CCC(C)(CCC[C@H](C)CCC[C@H](C)CCCC(C)C)O2 (stereo partly specified) [Vitamin E Acetate] | 105% and 103% | 106% | 102% | 103% | 103% | 106% | 105% | 94.2%
29 | Cc1ccc(NC(=S)NNc2c([N+](=O)[O-])cc(C(F)(F)F)cc2[N+](=O)[O-])cc1Cl | 81% and 81.3% | 90.4% | 87.3% | 86.2% | 89.3% | 84.6% | 101% | 94.4%
30 | COc1cc2c(cc1OC)-c1c(C)c3ccc(OC)c(OC)c3c[n+]1CC2 [Dehydrocorydalin] | 88.3% and 96% | 90.6% | 94% | 96% | 94.8% | 95.6% | 79.8% | 84.1%
31 | CC(C)=CCC/C(C)=C\CO [Nerol] | 109% and 104% | 104% | 110% | 114% | 106% | 107% | 103% | 109%
32 | CN1CCC(c2c(O)cc(O)c3c(=O)cc(-c4ccccc4Cl)oc23)C(O)C1 (stereo unspecified) [Flavopiridol (Alvocidib) HCl] | 5.96% and 15.8% | 7.9% | 11.1% | 4.66% | 3.87% | 0.54% | 5.83% | 16.3%
33 | C[C@@H](O)[C@H]1C(=O)N2C(C(=O)O)=C(S[C@@H]3CN[C@H](C(=O)Nc4cccc(C(=O)O)c4)C3)[C@H](C)[C@H]12 [Ertapenem sodium] | 108% and 107% | 105% | 103% | 109% | 99.6% | 107% | 97.1% | 99.8%
34 | Nc1nnc(-c2cccc(Cl)c2Cl)c(N)n1 [Lamotrigine] | 95.7% and 94.8% | 95% | 94.7% | 107% | 102% | 103% | 101% | 98.3%
35 | Cc1cc(C)nc(NC(=S)N2CCN(Cc3ccc(C(F)(F)F)cc3)CC2)c1 | 71.2% and 80.6% | 73.2% | 67.4% | 64.5% | 77.3% | 86.6% | 37.8% | 54%
36 | COC1=C2C[C@@H](C)C[C@H](OC)[C@H](O)[C@@H](C)/C=C(\C)[C@H](OC(N)=O)[C@@H](OC)/C=C\C=C(/C)C(=O)NC(=CC1=O)C2=O [Geldanamycin] | 15.4% and 22.8% | 24.4% | 26.4% | 19.1% | 1.24% | 1.11% | 1.59% | 10.6%
37 | NCc1c[nH]c(=S)n1[C@@H]1CCc2c(F)cc(F)cc2C1 [(R)-Nepicastat HCl] | 101% and 97% | 102% | 94.9% | 110% | 97.2% | 101% | 104% | 103%
